In PubChem BioAssay (Tox21):
Values joined by “and” are separate entries in the source; they are usually repeats but may differ in a detail not shown here. Identical values can stand only once. Records with an inconclusive call do not appear. Where a call stands in place of a potency, no number is given. Active and inactive are the calls of the source. Calls come from the whole dose curve.

Experiment: p53 small molecule agonists, cell-based qHTS assay: qHTS cell viability counter screen (AID 1963581); note: nearly all actives have a fitted effect of over 45% in size
Conditions: p53RE-bla HCT-116 viability, ATP luminescence, 16 h; series mostly up to 66 µM
Source text: National Center for Advancing Translational Sciences [NCATS]
Division of Preclinical Innovation [DPI]
U.S. Environmental Protection Agency [EPA]
National Institutes of Environmental Health Sciences [NIEHS]
National Toxicology Program [NTP]
U.S. Food and Drug Administration [FDA]
p53, a tumor suppressor protein, is activated following cellular insult, including DNA damage and other cellular stresses. The activation of p53 regulates cell fate by inducing DNA repair, cell cycle arrest, apoptosis, or cellular senescence. The activation of p53, therefore, is a good indicator of DNA damage and other cellular stresses. The CellSensor p53RE-bla HCT-116 cell line (Invitrogen) contains a stably integrated beta-lactamase reporter gene under control of the p53 response elements. The activation of the reporter gene under culture conditions can be detected by fluorescence intensity. This cell line was used to screen the Tox21 compound library in a 1536-well plate format and to identify agonists that activate the p53 signaling pathway. The cytotoxicity of the Tox21 compound library against the p53 RE-bla HCT-116 cell line was tested in parallel by measuring the intra cellular ATP content in the same wells.
Tox21 Assay Protocol Summary:
The p53RE-bla cells were dispensed at 4,000 cells/5 ul/well in 1536-well black wall/clear bottom plates using a Multidrop dispenser. After the assay plates were incubated at a 37 C/5% CO2 incubator for 5 hours, 23 nL of compounds dissolved in DMSO, positive controls or DMSO only was transferred to the assay plate by a pin tool. The plates were incubated at 37 C for 16 hours. After 1 uL of LiveBLAzerTM B/G FRET substrate was added using a Flying Reagent Dispenser, the plates were incubated at room temperature for 2 hours, and fluorescence intensity was measured by an Envision plate reader. For cell viability readout that measures cytotoxicity, 4 ul/well of CellTiter-Glo reagent was added into the assay plates using a Flying Reagent Dispenser. After 30 min incubation at room temperature, the luminescence intensity in the plates was measured using a ViewLux plate reader.
Potency is the fitted concentration of half-maximal effect.

Row | Compound | Potency
1 | CCCCCCCCCCCCOC(=O)c1cc(O)c(O)c(O)c1 | 40.6 µM (active) and 40.8 µM (active)
2 | CCCCN(CCCC)CCCC | inactive
3 | CC(=O)Nc1c(I)c(NC(C)=O)c(I)c(C(=O)O)c1I | inactive
4 | NC(=O)OCC(COC(N)=O)c1ccccc1 | inactive
5 | CC1(C)OC(=O)NC1=O | inactive
6 | O=C1O[C@H](CO)[C@@H](O)[C@H](O)[C@H]1O | inactive
7 | COC(=O)[C@H]1[C@H]2C[C@@H]3c4[nH]c5cc(OC)ccc5c4CCN3C[C@H]2C[C@@H](OC(=O)c2cc(OC)c(OC)c(OC)c2)[C@@H]1OC | inactive
8 | C=CC(=O)NC(C)(C)CS(=O)(=O)O | inactive
9 | O=C(O)CCCCCCCCC(=O)O | inactive
10 | CCCCCCCCC/C=C/CC1CC(=O)OC1=O (stereo not given) | inactive
11 | CCCCCCCCCCCCCCCCCC(=O)OCC(O)CO (stereo not given) | inactive
12 | O=Nc1ccc(O)cc1 | inactive
13 | O=Cc1ccccc1O | inactive
14 | C=CC(=O)OCCCC | inactive
15 | COc1cc([C@H]2Oc3cc([C@H]4Oc5cc(O)cc(O)c5C(=O)[C@@H]4O)ccc3O[C@@H]2CO)ccc1O | inactive
16 | Nc1nc2ccccc2[nH]1 | inactive
17 | CCC[C@H](N[C@@H](C)C(=O)N1[C@H](C(=O)O)C[C@@H]2CCCC[C@@H]21)C(=O)OCC | inactive
18 | [Na+] | inactive
19 | CCCN(CCC)S(=O)(=O)c1ccc(C(=O)O)cc1 | inactive
20 | COC(=O)c1cccc(C(=O)OC)c1 | inactive

Row | Compound | Potency
21 | C[C@]12C[C@H](O)[C@H]3[C@@H](CCC4=CC(=O)CC[C@@]43C)[C@@H]1CC[C@@H]2C(=O)CO | inactive
22 | NS(=O)(=O)O | inactive
23 | CCC(=O)O | inactive
24 | CCOc1ccc(NC(C)=O)cc1 | inactive
25 | OC[C@@H](O)[C@@H](O[C@@H]1O[C@H](CO)[C@H](O)[C@H](O)[C@H]1O)[C@H](O)[C@@H](O)CO | inactive
26 | NC(=O)N/N=C/c1ccc([N+](=O)[O-])o1 | inactive
27 | Cc1ccc(C)c(S(=O)(=O)O)c1 | inactive
28 | CN(C)C=O | inactive
29 | COCCc1ccc(OCC(O)CNC(C)C)cc1 (stereo not given) | inactive
30 | COc1ccc(Nc2ccccc2)c(C)c1 | inactive
31 | CCc1cccc2c3c([nH]c12)C(CC)(CC(=O)O)OCC3 (stereo not given) | inactive
32 | Cn1c(=O)c2[nH]cnc2n(C)c1=O | inactive
33 | COc1cc(NC(=O)CC(C)=O)c(OC)cc1Cl | inactive
34 | CC1(C)CC(N=C=O)CC(C)(CN=C=O)C1 (stereo not given) | inactive
35 | CCc1ccc(CCOc2ccc(CC3SC(=O)NC3=O)cc2)nc1 (stereo not given) | inactive
36 | CC(C)CCCCCCCOC(=O)CCCCC(=O)OCCCCCCCC(C)C | inactive
37 | CC(=O)CC(c1ccccc1)c1c(O)c2ccccc2oc1=O (stereo not given) | inactive
38 | CNC[C@H](O)c1ccc(O)c(O)c1 | inactive
39 | CC(=O)CC(C)(C)O | inactive
40 | CC(=O)c1nccs1 | inactive
